Data on 25 compounds can be found in PubChem BioAssay (NCI).

This is part of a sample that, as a whole, favours compounds with a hit. Of some 83,000 tested, about 20% had one in any assay.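 For each line, cells grew in 96-well plates with the test compound present at a single concentration for 48 hours.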 Activity calls are given as the source filed them. How the source made its calls: active means growth percent below 10; inactive means the rest.

This assay relates to HL-60(TB) leukemia. In words: NCI-60 one-dose screen, 48 h (100 = growth as untreated, 0 = no growth, -100 = all killed). The settings on record: 10 µM unless noted.
Consider `Cc1[nH]c(-c2ccc3cc[nH]c3c2)c2c1C(=O)CCCC2`, for which the growth is 20.5% (inactive).
To `O=c1ccn(C2OC(CO)C(O)C2F)c(=O)[nH]1` (stereo not given) belongs 130% (inactive); to `CN(C)CCCn1c2c(c3cnccc3c1=O)C(=O)c1ccccc1-2`, 2.29% (active).
As for `O=C(Nc1ccc(-n2cc(-c3ccncc3)c(-c3ccc(Cl)c(O)c3)n2)cc1)c1ccc(Cl)c(C(F)(F)F)c1`, the growth is -29.1% (active).
Consider `CN(C)c1ccc(/C=C(\C#N)c2nc3ccccc3s2)cc1`, for which the growth is 93.3% (inactive).
The figure for `COc1ccc(C2=Nc3c(C)nn(-c4ccccc4)c3NC(c3ccc(Oc4ccnc5cc(Cl)ccc45)c(OC)c3)C2)cc1` (stereo not given) is 90.8% (inactive); for `C/C=C(/C)n1cnc2c(Nc3ccccn3)nc(Cl)nc21` it is 107% (inactive).
The figure for `Cc1cc(NC(=O)Nc2cc(Cl)ccc2C)no1` is 88.4% (inactive); for `CCCCN(CC)CC(CC)Nc1cc(OC)cc2cccnc12` (stereo not given) it is 126% (inactive); for `O=C(N/N=C/c1ccc(O)cc1O)c1cccc(Nc2ccnc(C(F)(F)F)c2)c1` it is 8.21% (active).
To `CC[C@H](Nc1ncnc2nc[nH]c12)c1nc2cccc(CC(=O)c3ccc(C(=O)NO)cc3)c2c(=O)n1-c1ccccc1` belongs 75.5% (inactive); to `NC1=NN=C(N)C1=Cc1cc2ccccc2n2nnnc12`, 96.8% (inactive); to `CCNCCNc1cc(-c2ccc(C(F)(F)F)cc2)c(C#N)c2nc3ccccc3n12`, -65.9% (active).
Consider `COc1cc(C(=O)c2c(-c3ccccc3)oc3ccccc23)cc(OC)c1O`, for which the growth is 5.07% (active).
The figure for `CC(C)[C@]12O[C@H]1[C@@H]1O[C@]13[C@]1(O[C@H]1C[C@H]1C4=C(CC[C@@]13C)C(=O)OC4)[C@@H]2OC(=O)CN(C)C` is -24.3% (active).
To `O=C1/C(=C\c2cn(C(=O)c3ccc(Cl)cc3)c3ccccc23)c2ccccc2N1C(=O)c1ccc(Cl)cc1` belongs 54.2% (inactive).
On to `CC1=C2[C@@H](CC1)[C@]1(C)O[C@@](C(C)C)(C[C@H]1OC(=O)CO)[C@H]2OC(=O)C1CC1c1ccccc1` (stereo not given in full), for which the growth was 89.8% (inactive).
In the case of `CC(C(C(=O)N1CCCCC1)N1CCCCC1)N1CCCCC1` (stereo not given), the growth is 104% (inactive).
To `COc1cc(/C=C/c2cc(O)c3cc(C(C)=O)c(=O)oc3c2)cc2c1O[C@]1(C)CC[C@@H](O)C(C)(C)[C@H]1C2` belongs 4.64% (active); to `CNS(=O)(=O)c1cccc(-c2ccc3c4c(n(C)c(=O)c3c2)-c2ccccc2C4=O)c1`, -4.99% (active).
For the compound `Clc1cc(Cl)c(OCCCCCCN2CCNCC2)c(Cl)c1`, the growth is -34.3% (active).
To `COc1cc(Cl)ccc1C` belongs 107% (inactive); to `c1cnc2nc3c(cc2c1)oc1ccccc13`, 96.4% (inactive); to `O=c1cc(-c2ccc(OCc3ccccc3)cc2)oc2c(I)c(OCc3ccccc3)cc(OCc3ccccc3)c12`, 117% (inactive).
As to `COc1cc(C(=O)c2cc(C)c3[nH]c4ccc(Cl)cc4c3c2C)cc(OC)c1OC`, the growth was 0.383% (active).
